Laboratory results published in PubChem BioAssay (NCI).
Several values for one entry are separate records, joined by “and”; a condition that tells them apart may be missing. Equal values may be shown once. About 83,000 compounds went through this panel and 20% of them were active in at least one assay; those are over-represented in the sample as a whole.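 Compound tested at a single concentration for 48 hours in 96-well plates; a percent growth value below 10 was scored as active.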 Values without a mark were called inactive. Activity calls are given as the source filed them.

Tests used:
Assay in all cases: NCI-60 one-dose screen, 48 h (100 = growth as untreated, 0 = no growth, -100 = all killed)
Conditions in all cases: 10 µM unless noted
[1] = system: SK-MEL-2 melanoma
[2] = system: EKVX NSCLC
[3] = system: SN12C renal
[4] = system: TK-10 renal
[5] = system: ACHN renal
[6] = system: CAKI-1 renal
[7] = system: A498 renal
[8] = system: HL-60(TB) leukemia
[9] = system: CCRF-CEM leukemia
[10] = system: MOLT-4 leukemia
[11] = system: SR leukemia
[12] = system: RPMI-8226 leukemia
[13] = system: OVCAR-8 ovarian
[14] = system: OVCAR-5 ovarian
[15] = system: OVCAR-4 ovarian
[16] = system: SK-OV-3 ovarian
[17] = system: IGROV1 ovarian
[18] = system: OVCAR-3 ovarian
[19] = system: HS 578T breast
[20] = system: UO-31 renal

OCCNC1CCCCC1
growth [1]: 104% | growth [2]: 97.9% | growth [3]: 100% | growth [4]: 106% | growth [5]: 102% | growth [6]: 102% | growth [7]: 93.4% | growth [8]: 100% | growth [9]: 103% | growth [10]: 89.2% | growth [11]: 94.2% | growth [12]: 108% | growth [13]: 112% | growth [14]: 98% | growth [15]: 111% | growth [16]: 105% | growth [17]: 111% | growth [18]: 112% | growth [19]: 108%

CN1CCC2(CC1)C(C#N)C(=O)NC(=O)C2C#N (configuration not stated)
growth [1]: 113% | growth [3]: 105% | growth [20]: 91.9% | growth [4]: 125% | growth [5]: 110% | growth [6]: 92% | growth [7]: 95.8% | growth [8]: 107% | growth [9]: 104% | growth [10]: 100% | growth [11]: 86.5% | growth [12]: 109% | growth [13]: 99% | growth [14]: 104% | growth [15]: 97.3% | growth [16]: 110% | growth [17]: 123% | growth [18]: 117% | growth [19]: 113%

C[N+]12CCC34C5=CC(=O)C(=O)C=C5[N+]5(C)C(=O)CC6OCC=C(C1)C(CC32)C6C45 (configuration not stated)
growth [1]: 120% | growth [3]: 105% | growth [20]: 96.7% | growth [4]: 116% | growth [5]: 101% | growth [6]: 116% | growth [7]: 126% | growth [8]: 84.2% | growth [9]: 102% | growth [11]: 92% | growth [12]: 102% | growth [13]: 99.5% | growth [14]: 106% | growth [15]: 101% | growth [16]: 99.9% | growth [17]: 96.9% | growth [18]: 103%

O=S(=O)(c1ccc(O)cc1)c1ccccc1O
growth [1]: 104% | growth [2]: 107% | growth [3]: 101% | growth [4]: 107% | growth [5]: 98.7% | growth [6]: 96.2% | growth [7]: 97% | growth [8]: 106% | growth [10]: 103% | growth [11]: 103% | growth [12]: 99.8% | growth [13]: 102% | growth [14]: 98.9% | growth [15]: 116% | growth [16]: 107% | growth [17]: 117% | growth [18]: 110% | growth [19]: 104%

Cn1cc(C(=O)C[n+]2ccccc2)c2ccccc21
growth [1]: 104% | growth [2]: 65.4% | growth [3]: 101% | growth [20]: 98% | growth [4]: 115% | growth [5]: 109% | growth [6]: 99.5% | growth [7]: 84.8% | growth [10]: 103% | growth [12]: 98.2% | growth [13]: 114% | growth [14]: 105% | growth [15]: 90.4% | growth [16]: 101% | growth [18]: 109% | growth [19]: 96.8%

Cc1cc(NC(=O)NCCCOc2ccc(N3C(N)=NC(N)=NC3(C)C)cc2Cl)ccc1S(=O)(=O)F
growth [1]: 42.2% | growth [2]: 43% | growth [3]: 27.8% | growth [20]: 94.9% | growth [4]: 46.5% | growth [5]: 72.6% | growth [6]: 107% | growth [7]: 94.6% | growth [10]: 37.5% | growth [11]: 22.4% | growth [12]: 36.6% | growth [13]: 31.7% | growth [14]: 43.1% | growth [15]: 34.5% | growth [16]: 65.3% | growth [17]: 25% | growth [18]: 24.2% | growth [19]: 60.3%

CCC(=O)C(CC(C)[N+](C)(C)C)(c1ccccc1)c1ccccc1 (configuration not stated)
growth [1]: 104% | growth [3]: 98.2% | growth [20]: 95.9% | growth [4]: 98.1% | growth [5]: 102% | growth [6]: 95.4% | growth [7]: 111% | growth [8]: 109% | growth [9]: 114% | growth [10]: 104% | growth [11]: 101% | growth [12]: 109% | growth [13]: 99.8% | growth [14]: 96.8% | growth [15]: 110% | growth [16]: 96.6% | growth [17]: 101% | growth [18]: 70.6% | growth [19]: 107%

O=S(OO)c1cc(Cl)c(O)c(Cl)c1 (configuration not stated)
growth [1]: 110% | growth [3]: 101% | growth [20]: 84.2% | growth [4]: 100% | growth [5]: 100% | growth [6]: 91.3% | growth [7]: 82.5% | growth [8]: 103% | growth [9]: 91% | growth [10]: 103% | growth [11]: 95.1% | growth [12]: 99.9% | growth [13]: 101% | growth [14]: 107% | growth [16]: 103% | growth [17]: 104% | growth [18]: 114% | growth [19]: 104%

O=P1(N(CCCl)CCCl)NCCCO1 (configuration not stated)
growth [1]: 114% | growth [2]: 101% | growth [3]: 95.4% | growth [20]: 90.3% | growth [5]: 103% | growth [6]: 99.8% | growth [7]: 115% | growth [9]: 95.6% | growth [11]: 99% | growth [12]: 103% | growth [13]: 102% | growth [14]: 108% | growth [16]: 111% | growth [17]: 114% | growth [18]: 121% | growth [19]: 115%

c1ccc2c(c1)O[As](O[As]1Oc3ccccc3O1)O2
growth [1]: 5.79% (active) | growth [3]: 40.2% | growth [20]: 32.2% | growth [4]: 61.6% | growth [5]: 59.3% | growth [6]: 16.5% | growth [7]: 27.5% | growth [8]: -28.3% (active) | growth [10]: 19.2% | growth [11]: 2.68% (active) | growth [12]: -14.9% (active) | growth [13]: 23.3% | growth [14]: 40.6% | growth [16]: 75.6% | growth [17]: 6.22% (active) | growth [18]: 14.2% | growth [19]: 38.8%

O=S1(=O)OCCO1
growth [1]: 113% | growth [2]: 100% | growth [3]: 93.3% | growth [4]: 98.5% | growth [5]: 99.2% | growth [6]: 89.5% | growth [7]: 99% | growth [8]: 98.6% | growth [9]: 94.6% | growth [10]: 114% | growth [12]: 104% | growth [13]: 102% | growth [14]: 96.3% | growth [15]: 99.4% | growth [16]: 117% | growth [17]: 106% | growth [18]: 106% | growth [19]: 95.1%

COC1C(O)CC(OC2CC(Oc3cc4cc5c(c(O)c4c(O)c3C)C(=O)[C@@H](OC3CC(OC4CC(OC6CC(C)(O)C(OC(C)=O)C(C)O6)C(O)C(C)O4)C(O)C(C)O3)[C@H]([C@H](OC)C(=O)[C@@H](O)[C@@H](C)O)C5)OC(C)C2OC(C)=O)OC1C (some centres not stated)
growth [1]: -42.1% (active) | growth [2]: -12.7% (active) | growth [3]: 7.02% (active) | growth [20]: -12.5% (active) | growth [4]: 2.86% (active) | growth [5]: 2.04% (active) | growth [6]: -25.9% (active) | growth [8]: -23.8% (active) | growth [9]: -8.99% (active) | growth [10]: 1.77% (active) | growth [11]: 1.63% (active) | growth [12]: -30.8% (active) | growth [14]: -67% (active) | growth [16]: 12.2% | growth [17]: -23.8% (active) | growth [18]: -9.73% (active)

CN1[C@@H](CC(=O)c2ccccc2)CCC[C@H]1CC(=O)c1ccccc1
growth [1]: 42.8% | growth [2]: 96.7% | growth [3]: 96.6% | growth [20]: 83.7% | growth [5]: 97.3% | growth [6]: 101% | growth [7]: 115% | growth [8]: 116% | growth [9]: 111% | growth [10]: 111% | growth [11]: 111% | growth [12]: 120% | growth [13]: 93.3% | growth [14]: 101% | growth [16]: 117% | growth [17]: 26.5% | growth [18]: 101% | growth [19]: 83%

Cc1ccc(S(=O)(=O)n2cc([C@@]3(O)C[C@H](CSC#N)OC3=O)c3ccccc32)cc1
growth [1]: 61% | growth [2]: 102% | growth [3]: 60.7% | growth [20]: 56.2% | growth [4]: 64.2% | growth [5]: 63% | growth [6]: 66.8% | growth [7]: 97.1% | growth [9]: 31.7% | growth [11]: 49% | growth [12]: 16.3% | growth [13]: 83.2% | growth [14]: 83.9% | growth [15]: 75.7% | growth [16]: 99.6% | growth [18]: 54.8% | growth [19]: 44.4%

NC(=O)c1c(Br)c(Br)c(Br)c(Br)c1C(=O)O (tested in a mixture with another compound)
growth [1]: 101% and 113% | growth [2]: 108% and 99.9% | growth [3]: 87.8% and 93.3% | growth [20]: 72.4% and 51.5% | growth [4]: 122% and 123% | growth [5]: 92.7% and 101% | growth [6]: 92.8% and 97.5% | growth [7]: 113% | growth [11]: 52.6% and 86.2% | growth [12]: 101% and 97.9% | growth [13]: 97.5% and 96.6% | growth [14]: 94.5% and 97.3% | growth [16]: 113% and 102% | growth [17]: 124% and 110% | growth [18]: 111% and 112% | growth [19]: 114% and 115%

Cc1ccccc1-n1c(/C=C\c2ccccn2)nc2ccccc2c1=O
growth [1]: 79.4% | growth [2]: 82.8% | growth [3]: 77.7% | growth [20]: 54.7% | growth [4]: 49% | growth [6]: 31.2% | growth [7]: 62.1% | growth [8]: 19.9% | growth [9]: 29.9% | growth [10]: 32.7% | growth [11]: -5.07% (active) | growth [12]: 2.88% (active) | growth [13]: 71% | growth [14]: 106% | growth [15]: 67.6% | growth [16]: 86.6% | growth [17]: 67.1% | growth [18]: 50.3% | growth [19]: 44.2%

O=C(O)c1cc([N+](=O)[O-])cc([N+](=O)[O-])c1
growth [1]: 87.1% | growth [2]: 104% | growth [3]: 97.5% | growth [20]: 92% | growth [4]: 96.9% | growth [5]: 105% | growth [6]: 93.8% | growth [7]: 92.6% | growth [11]: 120% | growth [12]: 101% | growth [13]: 89.6% | growth [14]: 104% | growth [15]: 109% | growth [16]: 94.9% | growth [18]: 102% | growth [19]: 98.1%
